Results filed as inconclusive are left out. A call without a number means that no potency is given here. Activity calls are given as the source filed them. The call rests on the fitted dose curve; in most records, active means well fitted inhibition curve with a large enough effect; inconclusive means small, poorly fitted or top-dose-only effect; inactive means flat fitted curve, though single readings scatter.

Calcium and integrin-binding protein 1 (Homo sapiens), sequence (Q99828 whole entry, looked up): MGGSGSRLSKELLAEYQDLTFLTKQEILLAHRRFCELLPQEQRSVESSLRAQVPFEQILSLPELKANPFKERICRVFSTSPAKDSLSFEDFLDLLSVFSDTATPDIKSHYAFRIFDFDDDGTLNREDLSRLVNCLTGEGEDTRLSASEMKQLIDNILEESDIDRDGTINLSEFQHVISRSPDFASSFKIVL

This experiment deals with Calcium and integrin-binding protein 1 (Homo sapiens) (UniProt Q99828). The experiment in a line: Primary qHTS for Identification of Calcium Integrin Binding Protein 1 (CIB1) Competitor (AID 1508620).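 Further: GST tagged CIB1 binding a fluorescein labelled alphaIIb integrin peptide tracer; top concentration of the series differs between compounds.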 The conditions noted are these: CIB1-GST / FITC-alphaIIb peptide fluorescence polarization; series mostly up to 57.7 µM. Summed up:
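Fluorescence polarization competition: CIB1-GST (1 uM final) preincubated with compound 15 min at room temperature, then FITC-labeled alphaIIb peptide (100 nM final) added for another 15 min. Polarization read at Ex 480/Em 540.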
On the technique in general: Quantitative high-throughput screening tests each substance at several concentrations.
On to `COC1CC(O[C@H]2CC[C@@]3(C)C(=CC[C@]4(O)C3[C@H](O)[C@@H](O)[C@]3(C)[C@@H]([C@H](C)O)CC[C@@]34O)C2)OC(C)C1OC1CC(OC)C(OC2CC(OC)C(OC3OC(C)C(OC4OC(CO)C(O)C(O)C4O)C(OC)C3O)C(C)O2)C(C)O1` (some centres undefined), for which the Potency result was “inactive”.
With `CC(=O)O[C@@]1(C)[C@@H]2CC(=C(C)C)C(=O)C[C@@]2(C)CC[C@H]1OC(=O)C1(C)OC1C` (some centres undefined), the Potency entry was “inactive”.
Turning to `CC1(C)CC[C@]2(C(=O)O[C@@H]3O[C@H](CO)[C@@H](O)[C@H](O)[C@H]3O)CC[C@]3(C)C(=CCC4[C@@]5(C)CC[C@H](O[C@@H]6O[C@H](C(=O)O)[C@@H](O)[C@H](O)[C@H]6OC6OC(CO)C(O)C(O)C6O)C(C)(C)C5CC[C@]43C)[C@@H]2C1` (some centres undefined), the Potency entry is “inactive”.
The same measure for `O=C(O)C1(c2ccc(-c3ccc(Cl)c(Cl)c3)c(F)c2)CC1`: “inactive”; for `CC1C2=CC(=O)OC2(O)CC2C1C(O)CC1C(C)(CO)CCCC21C` (centres undefined): “inactive”; for `CC1CCC2(C(=O)O)CCC3(C)C(=CCC4C5(C)CCC(O)C(C)(C(=O)O)C5CCC43C)C2C1(C)O` (centres undefined): “inactive”.
With `O=C(/C=C/c1ccc(O)c(O)c1)OC[C@H]1O[C@@H](OC2CCCCC2O)[C@H](O)[C@@H](O)[C@@H]1O` (some centres undefined), the Potency entry is “inactive”.
With `C=CC1(C)C=C2CC[C@H]3[C@@](C)(C(=O)O)CCC[C@]3(C)C2CC1` (some centres undefined), the Potency result was “inactive”.
With `COc1ccc(/C=C/C(=O)O[C@@H]2[C@@H](OC(C)=O)[C@@H](OC(C)=O)[C@H](O[C@H]3[C@@H]4C=CO[C@@H](O[C@@H]5O[C@H](CO)[C@@H](O)[C@H](O)[C@H]5O)[C@@H]4[C@@]4(CO)O[C@@H]34)O[C@H]2C)cc1`, the Potency result was “inactive”.

(Values after PubChem BioAssay (NCATS).)
